# Screens deposited in PubChem by NMMLSC.
# Sampled rows, rich in hits. Any-hit rate of the full collection: about 1.8%.
# MEP2-GFP yeast: modulators of TOR pathway MEP2-GFP in S. cerevisiae | S. cerevisiae MEP2-GFP strain, flow cytometry GFP, 3 h; 100% = DMSO control level | GFP response vs DMSO, % at 10 µM | hit rate 0.51% among 330,000;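 active = GFP response versus DMSO above a set limit, roughly screen mean plus 3 SD, cut at about 180% in these data; inconclusive = fewer than 70 cells counted for a yeast strain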;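 note: median GFP fluorescence of the barcode-gated MEP2-GFP cells per well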
# AGP1-GFP MLPCN: modulators of TOR pathway AGP1-GFP in S. cerevisiae | S. cerevisiae AGP1-GFP multiplex flow cytometry, 3 h; GFP as percent of DMSO wells | GFP response vs DMSO, % at 10 µM | hit rate 0.02% among 320,000;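 active = GFP response relative to DMSO above a set limit, near screen average plus 3 SD, cut at about 150% in these data; inconclusive = fewer than 70 cells counted for the yeast strain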;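 note: median GFP channel fluorescence of the gated AGP1 strain per well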
# LAP4-GFP MLPCN: yeast TOR pathway LAP4-GFP modulation; S. cerevisiae LAP4-GFP multiplex, flow cytometry GFP, 3 h; median GFP as percent of DMSO wells; GFP response vs DMSO, % at 10 µM; hit rate 0.34% among 320,000;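 active = GFP response vs DMSO above a set limit, about the screen mean plus 3 SD, cut at about 150% in these data; inconclusive = under 70 cell events counted for the yeast strain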
# RPL19A TOR yeast: alters RPL19A-GFP fluorescence in TOR pathway yeast screen; AID 2025; S. cerevisiae RPL19A-GFP strain, flow cytometry, 3 h; active compounds read low; hit rate 0.3% among 330,000; percent response vs DMSO, % at 10 µM;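 active = percent response vs DMSO below 50%; inconclusive = fewer than 70 events counted for the yeast strain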;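 note: median channel GFP fluorescence of the barcoded RPL19A-GFP strain; ratio of sample median GFP to plate DMSO average so 100% = DMSO; lower means less RPL19A-GFP as with rapamycin TOR inhibition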
# CIT2 TOR yeast: alters CIT2-GFP fluorescence in TOR pathway yeast screen. AID 2029. S. cerevisiae CIT2-GFP strain, flow cytometry, 3 h; 100 means same as DMSO wells. hit rate 0.065% among 320,000. GFP response vs DMSO, % at 10 µM;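 active = GFP response relative to DMSO above a set limit, near the screen mean plus 3 SD, cut at about 150% in these data; inconclusive = Fewer than 70 cells measured for a yeast strain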;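 note: ratio of well median GFP fluorescence to mean of DMSO wells on the plate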
# Myeloid diff 2: promotes myeloid progenitor differentiation; ER-HoxA9 myeloid progenitors, lysozyme-GFP differentiation, flow cytometry; calls only at 10 µM; hit rate 1% among 360,000;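 active = normalized GFP-positive differentiation at or above the plate's own cutoff, the solvent-only control mean plus 3 SD; inconclusive = no clear call, values can overlap the other calls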;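 note: cells exposed to compound for four days before flow analysis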
# * hit, by the source's call; i = inactive; ? = inconclusive; . = not tested or not shown; + = active, no number; [ ] = another dose, or the depositor's remark.
SMILES,MEP2-GFP yeast,AGP1-GFP MLPCN,LAP4-GFP MLPCN,RPL19A TOR yeast,CIT2 TOR yeast,Myeloid diff 2
NNC(=O)c1ccc(Oc2cc(Cl)cc(Cl)c2)o1,92,86,109,98,72,+
CCOC(=O)c1ccc(NC(=O)Nc2ccn(C)n2)cc1,107,101,99,97,104,+
N/C(=N/O)c1nc(N2CCCC2)nc(N2CCCC2)n1,.,.,.,.,.,i
CCOC(=O)C1C(c2ccccc2Cl)NC(=O)N(C)C1(O)C(F)(F)F (configuration not stated),100,91,92,.,92,+
CCOC(=O)C1=C(C)NC2=C(C(=O)CC(c3cccs3)C2)C1c1cccs1 (configuration not stated),106,104,103,108,97,+
CC(=O)c1cccc(-n2c(CCC(=O)O)ccc2-c2ccccc2)c1,109,102,.,98,96,i
Cc1ccc(C2=CSC3=NNC4(CCCCC4)NN23)cc1,112,112,105,107,104,+
Cc1nnc(SC(C)C(=O)NCC2CCCO2)n1-c1ccccc1 (configuration not stated),102,102,92,97,96,i
CCN1C(=O)[C@H]2[C@@H](c3ccc(-c4ccc(Cl)c(Cl)c4)cc3)N[C@@](C)(C(=O)OC)[C@H]2C1=O,104,88,127,99,90,i
Cc1nc(SCC(=O)N(C)C2CCS(=O)(=O)C2)c2ccccc2n1 (configuration not stated),96,103,105,99,92,i
C#CCOCCOCCOCCNc1nc(N2CCN(C(=O)[C@H]([C@@H](C)CC)n3cc([C@@H](N)CO)nn3)CC2)nc(N2CCN(C(=O)[C@H]([C@@H](C)CC)n3cc([C@@H](N)Cc4ccc(O)cc4)nn3)CC2)n1,95,75,127,96,67,i
Cc1cccc(C(=O)N2N=C(c3ccc(NS(C)(=O)=O)cc3)CC2c2cccs2)c1 (configuration not stated),352*[may fluoresce violet],?,63,35*[may fluoresce violet],?,i
Cc1cccc(NC(=S)N(CCN(C)C)C(C)c2ccccn2)c1 (configuration not stated),106,.,107,111,107,+
CCOc1cc(/C=C2\N=C(C)OC2=O)cc(Cl)c1OCC(=O)OC,96,96,170*,103,106,i
O=C(c1ccc([N+](=O)[O-])s1)N1CCCc2ccccc21,105,98,101,102,105,+
NNC(=O)c1ccc(Cn2cc(Br)cn2)o1,99,106,106,101,97,i
O=C(COC(=O)CCS(=O)(=O)c1ccccc1)Nc1cc(S(=O)(=O)N2CCCCC2)ccc1Cl,109,116,118,108,105,i
Oc1ccc(N=Nc2ccc3c(c2)OCO3)c2ccccc12,121,96,122,100,113,.
Cc1cc(C)nc(-n2nc(C)cc2NC(=O)CN2CCC(C)CC2)n1,100,101,101,98,108,+
CC(C)Cn1c(/C=N/Nc2nc3ccccc3[nH]2)nc2ccccc21,.,.,.,.,.,+
CCCN1CCN(C(=O)c2oc3ccccc3c2NC(=O)COc2ccc(OC)cc2)CC1,102,26,80,31*,77,i
O=C(NCC(=O)N(Cc1ccccc1)C(C(=O)NC1CCCCC1)c1ccco1)c1ccco1 (configuration not stated),95,99,95,96,103,i
CN(C)CCCNc1cc(C(C)(C)C)nc2c(-c3ccc(Cl)cc3)cnn12,151,81,186*,56,61,i
CC(C)(CO)NC(=O)c1ccc2nc(Cc3cccc(Cl)c3)oc2c1,104,105,93,102,102,i
O=C(O)CCC(=O)OCC1CCCCC1,96,83,172*,109,101,i
SMILES,MEP2-GFP yeast,AGP1-GFP MLPCN,LAP4-GFP MLPCN,RPL19A TOR yeast,CIT2 TOR yeast,Myeloid diff 2
Cc1c(NC(=S)/C=C2\N(C)c3ccccc3C2(C)C)c(=O)n(-c2ccccc2)n1C,98,99,102,94,90,+
CCOC(=O)/C(C#N)=C\c1cc(C)n(-c2ccccc2)c1C,108,110,105,107,112,i
Cc1cc(C)n2c(NCc3ccccc3)c(-c3cc4ccccc4o3)nc2n1,.,.,.,.,.,+
CC1CCN(CCCOc2ccc(Br)cc2Cl)CC1,72,?,118,28*[may fluoresce violet],?,i
N#CC1=C(N)Oc2cc(N)ccc2C1c1ccc(F)cc1F (configuration not stated),116,98,105,92,106,+
CC1(C)CC(=O)C2=C(C1)OC1=C(C(=O)CC(C)(C)C1)C2c1ccc(O)cc1O,92,92,178*,88,80,i
COc1ccc(Cl)cc1C=CC=NNS(=O)(=O)c1ccc(C)cc1,.,.,.,.,.,i
Cc1cc(NC(=O)c2cccc(S(=O)(=O)N3CCOCC3)c2)no1,536*[may fluoresce violet],.,106,40*[may fluoresce violet],?,i
Cc1ccc(N/N=C/c2c(O)cc(C)oc2=O)cc1,100,81,94,105,132,i
Cn1ccnc1SCC(=O)c1ccc2ccccc2c1,103,25,144,49*[may fluoresce violet],?,i
Cc1cccc(N2CCN(C(=O)c3ccc4c(c3)NC(=O)C(CSCc3cccc(F)c3)N4)CC2C)c1 (configuration not stated),188*[may fluoresce violet],?,?,20*[may fluoresce violet],?,+
Cc1nn(C)c(C(=O)Sc2cccc(Cl)c2)c1[N+](=O)[O-],97,110,154*,107,103,i
Cc1cc(NC(=O)CCC(=O)N(CCC(C)C)C(C(=O)NC2CCCC2)c2ccccc2C)no1 (configuration not stated),99,97,86,95,103,i
COC(=O)[C@@H]1Cc2c([nH]c3ccccc23)C(C)(C)N1C(=O)CCl,104,100,95,107,101,i
Cc1ccc(F)cc1NC(=O)N1CCNC(=O)C1CC(=O)Nc1cc(Cl)ccc1Cl (configuration not stated),103,115,118,91,154*[may fluoresce green],i
O=S1(=O)N=C(N2CCCc3ccccc32)c2ccccc21,104,94,96,99,89,i
CCOC(=O)CSc1nc2nc(C)cc(C)n2n1,106,107,108,100,107,i
COc1cc(CNc2ccc(N3CCCC3)cc2)ccc1OCc1ccccc1F,96,101,100,98,83,+
Cc1nn(C)cc1/C=C/C(=O)c1ccc(O)cc1,105,96,92,97,95,i
